Source: PubChem BioAssay AID651965 (National Center for Advancing Translational Sciences (NCATS), 2013)
The campaign covered roughly 340,000 compounds. About 6,400 (1.9%) were called active. Roughly 4% stayed inconclusive and do not appear here. Calls follow the shape of the dose curve; as a rule, active = well fitted falling curve with a large enough effect; inconclusive = small, poorly fitted or top-dose-only effect; inactive = no such curve, though single readings can be large or run the other way. Only a selection was taken, and actives are over-represented in it overall.

These compounds were tested against ATP-dependent Clp protease proteolytic subunit (Bacillus subtilis (strain 168)) (UniProt P80244) (assay: qHTS Assay for Activators of ClpP). Settings: purified B. subtilis ClpP, FRET peptide cleavage, 20 min; series mostly up to 57.5 µM.
Method in brief: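 Purified B. subtilis ClpP, 10 microg/mL final in Tris/HCl pH8 with KCl, BSA, glycerol and Tween-20, cleaved an Abz/nitrotyrosine-quenched decapeptide. Fluorescence (ex 320, em 430) was read at 0 and 20 min at room temperature. Delta was normalized to 5.8 microM ADEP and DMSO/no-enzyme controls.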
Also: the source files actives as falling curves though it sought activators and does not explain the sign; nearly all actives have a fitted effect of over 65% in size.
Potency is read from the fitted curve at half-maximal effect.

Chain of ATP-dependent Clp protease proteolytic subunit (Bacillus subtilis (strain 168)) (P80244 whole entry, looked up): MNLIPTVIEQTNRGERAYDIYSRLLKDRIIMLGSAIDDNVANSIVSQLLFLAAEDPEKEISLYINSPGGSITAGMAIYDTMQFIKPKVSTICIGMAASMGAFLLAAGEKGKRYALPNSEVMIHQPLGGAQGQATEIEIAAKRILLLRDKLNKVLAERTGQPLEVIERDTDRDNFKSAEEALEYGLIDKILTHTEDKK

Potency, active:
CC(C)(C)c1cc(=O)n2c(nc3ccccc32)[nH]1 15.8 µM, Cc1cc(=O)oc2ccc(OCC(=O)O)cc12 31.6 µM, CC1=C(C(=O)Nc2cc(C)ccn2)C(c2cnn(C)c2)C2=C(CC(c3ccccc3)CC2=O)N1 (stereo unspecified) 31.6 µM, COc1cccc(-n2cc(C(=O)NCc3cccc(Cl)c3)c3ccccc3c2=O)c1 25.1 µM, NS(=O)(=O)c1ccc(NC(=O)COC(=O)C2(c3ccc(F)cc3)CCCC2)cc1 28.2 µM, CN1CCN(c2oc(-c3ccc(COc4ccc(Cl)cc4)o3)nc2C#N)CC1 35.5 µM, CCC(Oc1ccccc1)C(=O)NCc1cccnc1 (stereo unspecified) 35.5 µM, O=C(COc1coc(CN2CCN(c3ccccc3)CC2)cc1=O)N1CCc2ccccc21 28.2 µM, CCOc1ccc(NC(=O)N(CCC(C)C)C(C)c2ccco2)cc1 (stereo unspecified) 28.2 µM, CCOC(=O)C1Cn2c(nc3c(c2=O)C(C)(CC)Cc2ccccc2-3)S1 (stereo unspecified) 28.2 µM, CC(C)Cn1c(N)c(C(=O)NCc2cccs2)c2nc3ccccc3nc21 7.08 µM, Cc1nc2sc(C)c(C)n2c(=O)c1S(=O)(=O)NCCc1ccc(Cl)cc1 3.98 µM, COC(=O)c1ccc(Sc2ccc(F)cc2)c(N)c1 28.2 µM, COC(=O)Cc1c(-c2[nH]c3ccccc3c2CC(=O)OC)[nH]c2ccccc12 28.2 µM, CCOC(=O)CSc1nnc(CNC(=O)c2cccs2)n1-c1ccccc1 10 µM, C=C(C)CSc1nc(N)c2c3c(sc2n1)CCC3 12.6 µM, COCCNC(=O)CSc1nc(-c2ccccc2)[nH]c1-c1ccc(C)cc1 31.6 µM, COc1cc2[nH]c(=O)n(Cc3ccc(C(=O)NCc4ccc(C)cc4)cc3)c(=O)c2cc1OC 10 µM, Cc1ccc(OCC(=O)Nc2ccc(-c3nnc(-c4ccco4)o3)cc2)cc1 28.2 µM, CC(C)(C)NC(=O)COc1ccc(CNc2ccc3[nH]c(=O)[nH]c3c2)cc1 22.4 µM, COc1cccc2c(O)cc(=O)n(C)c12 35.5 µM

Potency, inactive:
CN1CCN(C(=O)c2ccc(NC(=O)c3ccc(Br)o3)cc2)CC1, O=C(CSc1nc2c(cnn2-c2ccc(F)cc2)c(=O)[nH]1)N1CCCCCC1, O=C(O)Cc1ccc(NC(=O)Nc2cccc3ccccc23)cc1, CCOC(=O)c1ccn(-c2nc(-c3ccco3)cc(C(F)(F)F)n2)n1, COc1cc(OC)c(/C=C/c2ccnc3ccccc23)c(OC)c1, CCCCn1nnnc1C1(C)CCC(=O)N1Cc1ccc(OC)c(OC)c1 (stereo unspecified), COc1cc2[nH]c(=O)n(Cc3ccc(C(=O)NC4CCN(Cc5ccccc5)CC4)cc3)c(=O)c2cc1OC, Nc1nc(N)c(N=O)c(N)n1, CCOC(=O)c1cc(C)nc(S(C)(=O)=O)c1C#N, COc1cccc(C2C(C(=O)Nc3ccc(C)cc3C)=C(C)Nc3c(C(=O)Nc4ccccc4)cnn32)c1 (stereo unspecified), CCN(CC)c1ncnc2c1ncn2[C@H]1CN(Cc2cccs2)C[C@@H](CO)O1, COc1ccccc1C(=O)Nc1ccc(NC(=O)c2ccco2)c(C)c1, O=C(CSc1n[nH]c(-c2ccccc2)n1)N1CCCCC1, COc1ccc(Cl)cc1NC(=O)NCC1CCN(Cc2ccccc2F)CC1, Cc1ccnc(NC(=O)c2ccoc2C)c1, CN(CC(=O)NCCc1ccccn1)S(=O)(=O)c1ccc(Cl)cc1, Fc1ccc(CSc2nc(NCc3ccccc3)c3ccccc3n2)cc1, CCCNC(=O)C1(C)CCCN(Cc2cccc(C(F)(F)F)c2)C1 (stereo unspecified), COCCCn1cc(CN2CC(N(C)C)CS2(=O)=O)nn1 (stereo unspecified), CC(C)(C)c1nc2ccccc2c(=O)n1N1C(=O)c2ccccc2C1=O, CCOc1ccc(NC(=O)c2ncoc2-c2ccco2)cc1, CCc1nc2c(OCc3ccc(C(F)(F)F)cc3)cccn2c1N(C)C(=O)CC(C)C, COc1ccc(CC(=O)Nc2c(C(N)=O)oc3ccccc23)cc1, COc1cc2ccc(C(C)=O)c(O)c2cc1OC, CCOc1ccc(C2=CC(c3ccccc3)n3ncnc3N2)cc1 (stereo unspecified), COc1ccc(Br)c(Cn2c(C)c(C(=O)NCc3cccs3)sc2=O)c1, CCOC(=O)[C@]12CCCC=C1N(Cc1ccc(Cl)cc1Cl)C(=O)[C@H](CC(=O)N1CCCCC1)C2, CCCC(=O)Nc1ccc(C(=O)N/N=C/c2ccc[nH]2)cc1, CCc1nc2ccc(C(=O)NC3CCN(Cc4ccccc4)CC3)cn2c1N(CC)CCOC, O=C(COc1coc(CN2CCN(c3ccccc3)CC2)cc1=O)Nc1ccccc1F, Nc1[nH]c(C(=O)c2ccccc2)c(-c2ccncc2)c1C(=O)NCc1cccc2ccccc12, O=C(COc1coc(CN2CCN(c3ccccc3F)CC2)cc1=O)N1CCc2ccccc21, CN(C)c1ccc(/C=C2\C=Cc3ccccc32)cc1Br, O=C(Nc1cccc2cccnc12)c1ccc2sc([C@H]3C[C@H](O)[C@@H](CO)O3)nc2c1, Cc1ccc(NC(=S)N(CCN(C)C)Cc2cccs2)cc1C, CCCCCn1nnnc1C1c2ccccc2C(=O)N1Cc1ccco1 (stereo unspecified), CCc1ccc(OC2(C)CCN(CCOc3ccc(C)cc3)C2)cc1 (stereo unspecified), CCn1c(C)cc(=O)cc1-c1ccc(Cl)cc1, COc1ccccc1CNC(=O)c1ccc(NC(=O)N2CC(C)Sc3ccccc32)cc1 (stereo unspecified), COc1ccc(/C=C/c2ccnc3ccccc23)cc1OC, O=C1COc2ccc(C(=O)COC(=O)c3ccccc3Cl)cc2N1, COc1ccc(CC(=O)Nc2ccc(C(=O)NC(C)(C)C)cc2)cc1, COCCCNC(=S)N1CCN(c2nc(-c3cccc(OC)c3)cs2)CC1, CCOC(=O)c1cc(-c2sc(NC(=O)c3ccccc3)nc2C)n(CCO)n1, CCOC(=O)[C@]12CCC=C1N(Cc1ccccc1)C(=O)[C@H](CC(=O)N1CCCC1)C2, O=C(C1CC(=O)N(c2ccc(Br)cc2)C1)N1CCCC1 (stereo unspecified), COc1ccccc1CC(=O)Nc1ccc(F)cc1F, COc1ccc(OCCCn2c(C)nc3cc(C)c(C)cc32)cc1, O=C(Nc1ccc(Cl)cc1)c1csc([C@H]2C[C@H](O)[C@@H](CO)O2)n1, CCC(=O)Nc1cccc(-c2nc3cc(C)ccc3o2)c1, COC(=O)[C@]12CCCCC=C1N(CCC1=CCCCC1)C(=O)[C@H](CC(=O)NCC1CCCCC1)C2, CCc1nc(N2CCN(C(C)=O)CC2)c2c3c(sc2n1)CCCC3, O=C1NC[C@H](CCCCN2C[C@H](Cc3ccccc3)N(Cc3ccccc3)C(=O)C2=O)N(CCc2ccc(O)cc2)C1=O, CC(=O)Nc1cc(C(=O)NCc2ccc(F)cc2Cl)ccc1Sc1ccc(Cl)cc1, CCCCCc1c(-c2cccc(Br)c2)ncn1CCc1ccccc1OC, CCC(c1nc2ccccc2[nH]1)n1c(=O)c(-c2cccs2)nc2ccccc21 (stereo unspecified), CCc1nc2c(OCc3ccc(F)c(F)c3)cccn2c1N(C)C(=O)c1ccco1, CS(=O)c1ccc(/C=C2\C=Cc3ccccc32)cc1 (stereo unspecified), O=C(Cn1nc(C(F)(F)F)c2c1CCC2)NCc1ccc(F)cc1, CCN1C(=O)[C@H]2[C@@H](c3ccc(-c4ccc(OC)cc4)cc3)N[C@@](Cc3ccccc3)(C(=O)OC)[C@H]2C1=O, CN(C)c1ccc(C=Nc2ccc(/C=C/c3ccnc4ccccc34)cc2)cc1, COc1ccc(C(=O)NC(C)CCc2ccccc2)c(OC)c1 (stereo unspecified), CC1(C(=O)NCc2ccc3c(c2)OCO3)CCN1C(=O)Cc1cccs1 (stereo unspecified), O=C(NCc1cccnc1)c1cc(C2CCCN(C(=O)C3CCCCC3)C2)on1 (stereo unspecified), Cc1ccc(CN(C(=O)c2ccccc2[N+](=O)[O-])c2ccccn2)cc1, COc1ccc(OCCCCN2CCC(C)CC2)cc1, Cc1ccc(-c2cc(C(=O)NC3CCN(Cc4ccccc4)CC3)c3ccccc3n2)cc1, Cc1cccc(NC(=O)COC(=O)c2ccccc2OCc2cccc(Br)c2)c1, COc1ccc(-c2ccc(CN3C(CC(C)C)C(=O)N(Cc4cn(CC5CCCCC5)nn4)CCS3(=O)=O)cc2)cn1 (stereo unspecified), COc1ccc(/C=N/NC(=O)CNC(=O)c2ccc(S(=O)(=O)N3CCCC3)cc2)c(OC)c1, Cc1cc(C(=O)OCC(=O)N2C(C)CCCC2C)c2ccccc2n1 (stereo unspecified), NCCCNC(=S)NCCCN(Cc1ccc(Cl)cc1)c1ccc(Br)cn1, OCCc1ccc(NCCc2ccco2)cc1, C[C@H]1CN([C@@H](C)CO)C(=O)c2cc(C3=CCCCC3)cnc2O[C@@H]1CN(C)C(=O)Cc1ccccc1, COC(=O)Cn1c(=NC(=O)CSCC(=O)Nc2cc(C)on2)sc2ccccc21, COC(=O)c1ccc2nc(-c3cccc(Br)c3)c(Cc3ccccc3C(F)(F)F)n2c1, CC(O)(c1cccc(F)c1)c1nc(-c2ccc3c(c2)OCO3)cs1 (stereo unspecified), COc1ccc(N2CCN(C(=O)CSc3nnc4ncccn34)CC2)cc1, CN(C(=O)CSc1nncc2ccccc12)C1CCCCC1, CC(C)(C)C(=O)c1c(N)[nH]c(C(=O)c2ccccc2)c1-c1ccc(F)cc1
